High-throughput results deposited in PubChem BioAssay by National Center for Advancing Translational Sciences (NCATS).
JMJD2E inh – inhibitors of human JMJD2E histone demethylase | Potency, µM (titrated, usually from 57.1 µM), inactives show at the highest dose activity change, negative = inhibition, hits mostly inhibitors | hit rate 1.6% among 230,000 | AID 2147 | B2RXH2 | JMJD2E catalytic domain, FDH-coupled NADH fluorescence (FDH is formaldehyde dehydrogenase);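 note: 0% = wells with enzyme and -100% = buffer wells without enzyme; nearly all actives have a fitted effect of over 50% in size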
Target sequence (B2RXH2 1-337 limits assumed): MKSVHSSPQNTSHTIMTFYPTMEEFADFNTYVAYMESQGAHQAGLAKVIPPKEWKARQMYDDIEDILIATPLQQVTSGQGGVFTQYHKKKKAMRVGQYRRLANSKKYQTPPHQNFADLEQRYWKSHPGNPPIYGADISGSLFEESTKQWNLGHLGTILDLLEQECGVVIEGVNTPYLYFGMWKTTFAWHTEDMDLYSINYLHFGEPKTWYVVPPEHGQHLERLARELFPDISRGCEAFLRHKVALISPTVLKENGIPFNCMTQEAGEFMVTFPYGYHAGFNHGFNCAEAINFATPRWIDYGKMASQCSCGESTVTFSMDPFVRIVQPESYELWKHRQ
HPGD inh – inhibitors of human 15-hydroxyprostaglandin dehydrogenase (HPGD). purified HPGD, NADH fluorescence kinetic, PGE2 substrate. AID 894. P15428. hit rate 4.3% among 150,000. Potency, µM, for inactives: at the top dose activity change, negative = inhibition, most hits filed as inhibitors; note: % is set by controls: 0 for no effect and ±100 for the full control effect
Target sequence (P15428 whole entry, looked up): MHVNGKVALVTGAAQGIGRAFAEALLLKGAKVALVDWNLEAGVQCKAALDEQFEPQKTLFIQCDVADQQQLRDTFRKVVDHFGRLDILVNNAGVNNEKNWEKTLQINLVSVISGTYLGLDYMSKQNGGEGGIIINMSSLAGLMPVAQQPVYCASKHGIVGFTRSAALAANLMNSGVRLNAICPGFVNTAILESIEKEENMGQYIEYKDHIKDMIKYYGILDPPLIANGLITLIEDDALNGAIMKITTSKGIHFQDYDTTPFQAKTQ
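20 nM HPGD preincubated 15 min at room temperature with compound in 50 mM Tris-HCl pH 8, 0.01% Tween 20. Started with 1 mM NAD+ and 30 uM prostaglandin E2; NADH fluorescence (360/450 nm) read 5 times over 30-s intervals, last minus first.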
HttQ103 aggreg – mutant huntingtin aggregation inhibition | PC12 HttQ103-GFP aggregates, Acumen cytometry, 40 h | Potency, µM (doses to about 46.1 µM), inactives show at the top dose activity change, negative = inhibition, hits mostly inhibitors | hit rate 1.1% among 220,000 | AID 1688; active = well fitted curve in the direction sought with a large enough effect; inconclusive = small, poorly fitted or top-dose-only effect, or another doubt; inactive = no such curve, though single readings can be large; an effect the other way counts as inactive or inconclusive; note: % is set by controls: 0 for no effect and ±100 for the full control effect; nearly all actives have a fitted effect of over 60% in size
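PC12 cells stably carrying ecdysone-inducible HTT exon 1 Q103–GFP were induced with tebufenozide (100 nM final) and treated with library compounds in titration. GFP aggregates in lysates were counted by laser scanning cytometry.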
LMNA splice mod – changes lamin A minigene splicing in HeLa cells; HeLa LMNA splicing GFP/RFP minigene ratio, 48 h; Potency, µM (titrated, usually from 46.1 µM), inactives show at the highest dose ratio change, negative = inhibition, usual class: inhibitors; hit rate 0.01% among 200,000; AID 1487; active = well fitted inhibition curve with a large enough effect in the signal ratio, with a control signal flat, not every such curve was filed as active; inconclusive = small, poorly fitted or top-dose-only effect, or effect the other way, or a change in a side signal; the % refers to the signal ratio; note: % is set by controls: 0 for no effect and ±100 for the full control effect
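S3 HeLa stable clones carrying a lamin A-EGFP splicing minigene plus DsRed2 were seeded at 600 cells/well in Opti-MEM with 2% FBS, pin-dosed and incubated 48 h at 37°C. Acumen cytometry (488 nm) gave the GFP/RFP total-intensity ratio.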
HTT cytoprotect – Huntington cell model cytoprotection by ATP luminescence. PC12 HTT-Q103 induced, cytoprotection, ATP luminescence, 40 h. Potency, µM (top dose mostly 56.4 µM), inactives show cytoprotection (ATP increase), most hits filed as activators. hit rate 0.14% among 230,000; active = well fitted curve in the direction sought with a large enough effect; inconclusive = small, poorly fitted or top-dose-only effect, or another doubt; inactive = no such curve, though single readings can be large; an effect the other way counts as inactive or inconclusive; note: % of control where 0% means no effect; nearly all actives have a fitted effect of over 45% in size
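Cells were plated at 1500 per well in phenol red-free DMEM with 5% equine and 5% calf serum. Tebufenozide (100 nM final) and compounds were added, then ATPlite reagent, and luminescence was read.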
ALDH1A1 block – ALDH1A1 (human) enzyme inhibition; Purified ALDH1A1, NADH fluorescence, propionaldehyde substrate; hit rate 7.3% among 220,000; AID 1030; Potency, µM (top dose mostly 75.3 µM), for the others: at the highest dose activity, negative = inhibition, actives largely listed as inhibitors;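 note: plate controls were no enzyme wells and a reference inhibitor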
Active calls of the source: *; [ ] = remark or other dose. Most compounds without a hit are left out; they make up all but 9.2% or so of the library. Unless noted, calls come from the whole dose curve; as a rule, active = well fitted inhibition curve with a large enough effect (not every such curve was filed as active); inconclusive = small, poorly fitted or top-dose-only effect, or another doubt; inactive = no such curve, though single readings can be large or run the other way. Potency is the fitted concentration of half-maximal effect.

What do the screens show for `N/C(Cc1cccc2ccccc12)=N\OC(=O)Cc1cccs1`?
JMJD2E inh: 4%; HPGD inh: 28µM*; HttQ103 aggreg: -6%; LMNA splice mod: inconclusive; HTT cytoprotect: -1%[0.074 µM]; ALDH1A1 block: inconclusive

What do the screens show for `COc1ccc2nc3oc(C(=O)Nc4cccc(C(F)(F)F)c4)cc3cc2c1`?
LMNA splice mod: -5%[46 µM]

Results for CCCCN1C(=S)SC(C)(C)C1/[N+]([O-])=C/c1ccc(S(=O)(=O)NC)cc1 (stereo not given) ?
JMJD2E inh: 2%; HttQ103 aggreg: 1%[9.22 µM]; HTT cytoprotect: -5%[10 µM]

How did CCN(CC)C(=O)CSc1nc2ccc(NC(=O)CSc3nnc(N)s3)cc2s1 do in these assays?
JMJD2E inh: -8%; HPGD inh: 14µM*; HttQ103 aggreg: inconclusive; LMNA splice mod: -7%; HTT cytoprotect: -33%; ALDH1A1 block: inconclusive

Results for COc1ccc(CCN2C(=O)CC(N3CCN(C/C=C/c4ccccc4)CC3)C2=O)cc1OC (stereo not given) ?
JMJD2E inh: 4%; HttQ103 aggreg: 0%[9.22 µM]; HTT cytoprotect: 14%[10 µM]

What do the screens show for `CCOC(CNC(=O)c1ccc2nc(N3CCC(C)CC3)sc2c1)OCC`?
JMJD2E inh: -20%; HPGD inh: -10%; HttQ103 aggreg: -11%; LMNA splice mod: -19%; HTT cytoprotect: -14%; ALDH1A1 block: 14µM*

How did N/C(Cc1cccc2ccccc12)=N\OC(=O)c1ccc(Br)o1 do in these assays?
JMJD2E inh: -8%; HttQ103 aggreg: 17%; HTT cytoprotect: -31%; ALDH1A1 block: 10µM*

Results for COc1cc2c(C#N)c(N3CCOCC3)nc(N)c2c(N)n1 ?
JMJD2E inh: inconclusive; HPGD inh: inconclusive; HttQ103 aggreg: inconclusive; LMNA splice mod: -17%; HTT cytoprotect: -15%[10 µM]; ALDH1A1 block: inconclusive

Results for COC(=O)c1sccc1NC(=O)CSc1ccccc1N ?
JMJD2E inh: 0%; HttQ103 aggreg: 4%; LMNA splice mod: inconclusive; HTT cytoprotect: -4%; ALDH1A1 block: -1%

Results for Cc1ccc(Cl)cc1NC(=S)NCCCSC1CCCCC1 ?
JMJD2E inh: -2%; HttQ103 aggreg: 22µM*; LMNA splice mod: inconclusive; HTT cytoprotect: -195%; ALDH1A1 block: inconclusive

How did COCCn1nnnc1CN(CCc1ccccc1)Cc1cc2ccc(C)cc2[nH]c1=O do in these assays?
JMJD2E inh: 4%; HPGD inh: -4%; HttQ103 aggreg: 32%; LMNA splice mod: 2%; HTT cytoprotect: -14%[10 µM]; ALDH1A1 block: 4.5µM*

Results for COC(=O)c1ccccc1NC(=S)NC(NC(=O)c1ccccc1[N+](=O)[O-])C(Cl)(Cl)Cl (stereo not given) ?
JMJD2E inh: inconclusive; HPGD inh: -23%; HttQ103 aggreg: -2%; LMNA splice mod: -7%; HTT cytoprotect: -10%; ALDH1A1 block: inconclusive

How did COc1ccc(-c2nc3c(c4c2C[C@H](c2ccccc2)OC4)CN(C(=O)c2cc(I)ccc2F)CC3)c(C)c1 do in these assays?
JMJD2E inh: 9%[11.4 µM]; HPGD inh: -2%; LMNA splice mod: inconclusive; HTT cytoprotect: 14%[10 µM]; ALDH1A1 block: 1.1µM*

How did CN(C)CCC(=O)c1ccc(Cl)cc1 do in these assays?
JMJD2E inh: -4%; HPGD inh: 16µM*; HttQ103 aggreg: 25%; LMNA splice mod: 2%; HTT cytoprotect: 4%; ALDH1A1 block: 0.11µM*

Results for CC(C)(C)OC(=O)NCCCCCc1nnc(SCC(=O)Nc2cccc(Cl)c2)o1 ?
JMJD2E inh: 6%; HPGD inh: 14µM*; HttQ103 aggreg: 0%[9.22 µM]; LMNA splice mod: inconclusive; HTT cytoprotect: -3%[0.074 µM]; ALDH1A1 block: inconclusive

Results for O=C(CSc1nc2ccccc2n1CC(=O)N1CCCCC1)N1CCCCC1 ?
JMJD2E inh: 7%; HttQ103 aggreg: -17%[9.22 µM]; HTT cytoprotect: -3%[10 µM]

Results for Cc1ccc(C(CC(=O)c2ccco2)SCCO)cc1 (stereo not given) ?
JMJD2E inh: inconclusive; HPGD inh: -13%; HttQ103 aggreg: 11%; LMNA splice mod: inconclusive; HTT cytoprotect: -4%; ALDH1A1 block: -10%

How did COc1ccc(-c2ccc(NS(=O)(=O)c3cc(C)c(C)cc3C)cc2)nn1 do in these assays?
LMNA splice mod: -22%[46 µM]

What do the screens show for `COc1cc(NC2c3ccccc3C(=O)N2Cc2ccccc2Cl)cc(OC)c1` (stereo not given)?
JMJD2E inh: -4%; HttQ103 aggreg: 0%[9.22 µM]; HTT cytoprotect: -5%[10 µM]

How did O=C(CN(c1ccccc1F)S(=O)(=O)c1ccccc1)N1CCCCCC1 do in these assays?
JMJD2E inh: -28%; HPGD inh: 3%; HttQ103 aggreg: -37%; LMNA splice mod: 10%; HTT cytoprotect: 8%; ALDH1A1 block: 28µM*

Results for CCCCOC(=O)/C=C\C(=O)OCCCC ?
JMJD2E inh: 0%; HttQ103 aggreg: 0%[9.22 µM]; HTT cytoprotect: -2%[10 µM]

What do the screens show for `COc1ccc(CN(Cc2cccn2C)C(=O)c2cc3cc(OC)ccc3[nH]2)cc1`?
JMJD2E inh: inconclusive; HttQ103 aggreg: -19%[9.22 µM]; HTT cytoprotect: 5%[10 µM]

How did CCCCCC1=NN2C(=O)CC(=O)N=C2S1 do in these assays?
JMJD2E inh: -12%; HttQ103 aggreg: 12%[9.22 µM]; HTT cytoprotect: 15%[10 µM]

Results for O=C(OCn1ncc(Cl)c(Cl)c1=O)c1cccc(C(F)(F)F)c1 ?
JMJD2E inh: 3%; HPGD inh: 18µM*; HttQ103 aggreg: 0%; LMNA splice mod: inconclusive; HTT cytoprotect: 15%; ALDH1A1 block: 0.63µM*

Results for CCN(CC)CCCN1C=C2C(=O)C(C)(OC(=O)C3CCCC3)C(=O)C=C2C=C1c1ccsc1 (stereo not given) ?
JMJD2E inh: inconclusive; HPGD inh: -7%; HttQ103 aggreg: -14%[9.22 µM]; LMNA splice mod: -13%[9.22 µM]; HTT cytoprotect: -39%[10 µM]; ALDH1A1 block: 13%[13.5 µM]

Results for O=C(CSc1nc2nn(-c3ccccc3)c(=O)c-2c2n1CCCCC2)NCCc1ccccc1 ?
JMJD2E inh: 1%; HttQ103 aggreg: 2%; LMNA splice mod: -4%[46 µM]; HTT cytoprotect: 4%[10 µM]; ALDH1A1 block: -4%

Results for COc1ccc(N2CCC(CNC(=O)Nc3ccc(Cl)cc3)C2)cc1 (stereo not given) ?
JMJD2E inh: -8%; HttQ103 aggreg: inconclusive; LMNA splice mod: inconclusive; HTT cytoprotect: -9%; ALDH1A1 block: 5.6µM*

Results for CCOC(=O)c1sc2nc3c(cc2c1N)COC(C)(C)C3 ?
JMJD2E inh: inconclusive; HPGD inh: -19%; HttQ103 aggreg: -13%; LMNA splice mod: -14%; HTT cytoprotect: 5%[10 µM]; ALDH1A1 block: inconclusive
